Compounds without any hit were thinned out: in the full panel of roughly 83,000, 20% have a hit.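 Assay: single dose, 48 h. Readout: percent growth (0 = no net growth; negative = cell death). Active: <10.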 Values without a mark were called inactive. Active and inactive are the calls of the source.
Assays:
Test in all cases: NCI-60 one-dose screen, 48 h (100 = growth as untreated, 0 = no growth, -100 = all killed)
Conditions in all cases: 10 µM unless noted
NCI-H23 lung = tested on: NCI-H23 lung
NCI-H226 lung = tested on: NCI-H226 lung
NCI-H322M lung = tested on: NCI-H322M lung
HOP-62 NSCLC = tested on: HOP-62 NSCLC
NCI-H460 lung = tested on: NCI-H460 lung
HOP-92 NSCLC = tested on: HOP-92 NSCLC
NCI-H522 lung = tested on: NCI-H522 lung
A549/ATCC NSCLC = tested on: A549/ATCC NSCLC
786-0 renal = tested on: 786-0 renal
COLO 205 colon = tested on: COLO 205 colon

Row | SMILES | growth (NCI-H23 lung) | growth (NCI-H226 lung) | growth (NCI-H322M lung) | growth (HOP-62 NSCLC) | growth (NCI-H460 lung) | growth (HOP-92 NSCLC) | growth (NCI-H522 lung) | growth (A549/ATCC NSCLC) | growth (786-0 renal) | growth (COLO 205 colon)
1 | C#C[C@H](O)/C=C/CCCCCCC#C[C@H](O)CC[C@@H](O)C#CCCCCCC/C=C/[C@@H](O)C#C | 51% | 116% | 96.3% | 85.3% | 97.4% | 11.9% | -72.7% (active) | 91.1% | 64.6% | 79.8%
2 | C=CC(=O)Nc1cccc(Nc2nc(Nc3ccc(OCCOC(F)F)cc3)ncc2F)c1 | 75.2% | 22.5% | 10.3% | 29.1% | 37.4% | -0.338% (active) | -7.77% (active) | 30.9% | 20% | 63.5%
3 | Cc1cc(NCCN(C(C)C)C(C)C)nc(/N=C(\N)Nc2ccc(Cl)c(C(F)(F)F)c2)n1 | -67.1% (active) | -32.1% (active) | -51.9% (active) | -95.4% (active) | -84.7% (active) | -93.5% (active) | -81.1% (active) | -89.5% (active) | -99.7% (active) | -71.3% (active)
4 | CCOc1ccc(Cc2nccc3cc(OCC)c(OCC)cc23)cc1OCC | 34% | 73.3% | 66.8% | 67.7% | 48% | 52% | 56.4% | 64.6% | 64.8% | 76.2%
5 | FC(F)(F)c1cn(CC2CNC2)c2ncnc(Cl)c12 | 104% | 102% | 111% | 102% | 105% | 114% | 89.7% | 94.3% | 107% | 106%
6 | CCC1(C(N)=O)CC2C=CC1CC2 (stereo not given) | 249% | 109% | 114% | 136% | 113% | 94.1% | 99.1% | 102% | 171% | 94.8%
7 | CCCC(C)(C)COC(=O)c1cccc(N)c1 | 103% | 87.8% | 80.9% | 92.5% | 108% | 85% | 60.6% | 89.7% | 93.6% | 110%
8 | COC(=O)/C=C/C(=O)c1cc(C)cc(C)c1O | 97.5% | 102% | 101% | 96.6% | 111% | 113% | 92.9% | 98.6% | 100% | 108%
9 | CC(=O)Nc1ccc([I+]c2ccc([N+](=O)[O-])cc2)cc1 | 84.6% | 79.9% | 94.8% | 96.4% | 104% | 90.5% | 46.5% | 98.9% | 98.3% | 63.4%
10 | COc1ccc(/C=C2/C(=O)Nc3cc(Cl)c(-c4csc(N)n4)cc32)cc1 | 58% | 69.2% | 68.3% | 50.1% | 42.7% | 43.1% | 21.6% | 48.5% | 62.3% | 33.7%
11 | Cc1cc(N2CCOCC2)nc(N(CCNc2ccnc3cc(Cl)ccc23)Cc2ccco2)n1 | 58% | 60.5% | 41.8% | 36.5% | 47.3% | 46.7% | 13.9% | 50.7% | 5.93% (active) | -4.11% (active)
12 | COc1ccc(/C=C/C(=O)c2ccc(NC(=O)CSc3nnc(-c4cc(OC)c(OC)c(OC)c4)o3)cc2)cc1 | -17% (active) | 12.9% | 20.2% | 43.8% | 14.5% | -55.4% (active) | -76.4% (active) | 7.85% (active) | -58.4% (active) | -61.1% (active)
13 | CCc1c2cc(Cl)ccc2n2cc(Cc3ccccc3)[nH]c(=O)c12 | 94.3% | 100% | 83.7% | 103% | 90.9% | 96% | 104% | 106% | 109% | 97.5%
14 | COc1ccccc1S(=O)(=O)Nc1ccc2c3c(cc(-c4cnn(C)c4)nc13)C(=O)N2C | 46.6% | 61.9% | 47.4% | 33.3% | 46.9% | 27.4% | 36% | 38.6% | 43.8% | 15.8%
15 | COc1cc(NC(C)CCCN2C(=O)c3ccccc3C2=O)c2nccc(C)c2c1OC (stereo not given) | 90.1% | 94.1% | 102% | 103% | 108% | 60.1% | 75.2% | 93.9% | 94.2% | 131%
16 | Cc1ccc2[nH]c3nc4cccnc4c(C)c3c2c1 | 36.5% | 77.9% | 44.4% | 63.2% | 11.4% | 115% | 70.3% | 74.5% | 107% | 101%
17 | COc1ccc(Cl)cc1NC(=O)c1cc2c(n1C)-c1nc(NC(=O)C(C)C)sc1CC2 | 89.4% | 61.3% | 99.1% | 85.7% | 94% | 91% | 49.9% | 71.5% | 88.1% | 96.8%
18 | Nc1nccc(=S)[nH]1 | 92.7% | 103% | 101% | 100% | 107% | 110% | 63.2% | 74.3% | 99.7% | 127%
19 | CCc1c(C)c2cc3nc(NCc4ccccc4)oc3c(C)c2oc1=O | 69.7% | 88.1% | 70.2% | 73.7% | 60.3% | 78.1% | 45.5% | 78.6% | 44.4% | 114%
20 | Cc1cn(C2CC(N=[N+]=[N-])C(COP(=O)(O)OP(=O)(O)OP(=O)(O)O)O2)c(=O)[nH]c1=O (stereo not given) | 94.7% | 115% | 102% | 94.1% | 82.4% | 50.9% | 92.9% | 146% | 95.2% | 119%
21 | O=c1c(-c2ccc3c(c2)OCO3)coc2c(CO)c(O)ccc12 | 56.8% | -35.6% (active) | 16.6% | -54.1% (active) | 9.52% (active) | -21.6% (active) | 36.7% | 49.2% | 23.6% | 113%
22 | O=C(Nc1cccc(-n2ccc3c(NC(=O)c4ccccc4)nccc32)c1)Nc1cc(C(F)(F)F)cc(C(F)(F)F)c1 | 3.76% (active) | 26.3% | 46% | 35.6% | 2.99% (active) | -13% (active) | -46.5% (active) | 7.57% (active) | 13.4% | -36.3% (active)
23 | O=C(NCCNc1nccc(-c2c(-c3cccc(O)c3)nc3sccn23)n1)Nc1cc(C(F)(F)F)cc(C(F)(F)F)c1 | 90.9% | 101% | 87% | 118% | 51.8% | 74.4% | 69.5% | 57.7% | 82% | 45.1%
24 | O=c1[nH]ccc2nc(N3CCC(O)CC3)nc(Nc3cccc(C(F)(F)F)c3)c12 | 62.2% | 57.4% | 102% | 92.9% | 73.4% | 105% | 51.7% | 53.4% | 58.3% | 35.7%
25 | C=C1C(=O)O[C@H]2[C@H]1CC/C(COC(=O)CCCC(=O)OC/C1=C/CC[C@@]3(C)O[C@H]3[C@H]3OC(=O)C(=C)[C@@H]3CC1)=C\CC[C@@]1(C)O[C@@H]21 | 29.2% | -44.4% (active) | 90% | 79.6% | 64.5% | -43% (active) | -80.3% (active) | 73.5% | -34.1% (active) | -44.9% (active)
26 | COc1ccc2c(c1)OC(N(C(C)=O)C(C)=O)=C(C#N)C2c1ccc(F)cc1 (stereo not given) | 50.9% | 75.2% | 48.8% | 39.2% | 15.8% | 63.4% | -5.26% (active) | 45.1% | 28.9% | 30.2%
27 | NC(=NCCCOc1ccc(F)cc1)Nc1ccc(Cl)c(Cl)c1 | 67.9% | 76.2% | 69.3% | 78.7% | 74.3% | 16.5% | 67.6% | 82.5% | 67.6% | -57.7% (active)

— PubChem BioAssay (NCI)
